# Rows were chosen to be rich in hits. Some 2.5% of all compounds tested hit in one or more screens of this group.
# 697 NFkB inh: inhibitors of the PMA/ionomycin-induced NF-kB reporter in 697 B cells | 330,000 compounds, 0.33% hits | 697 B-cell NF-kB luciferase reporter, 16 h | inhibition, % at 4 µM; in the data active = inhibition above about 35%
# aSyn 5UTR inh: 5' untranslated region of α-synuclein, MLPCN primary screen | alpha-synuclein 5'UTR reporter, inhibitor activity | inhibition, % (tested at 7.5 µM) | 300,000 compounds, 0.82% hits | AID 1813; in the data active = inhibition above about 60%;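 note: H4 neuroglioblastoma cells stably carrying SNCA 5'UTR luciferase fusion; 0% = DMSO wells and 100% = positive control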
# Jurkat NFkB inh: inhibitors of the PMA/ionomycin-induced NF-kB reporter in Jurkat cells; PMA/ionomycin-induced NF-kB luciferase reporter, luminescence; inhibition, % at 4 µM; 330,000 compounds, 0.53% hits; AID 435003; in the data active = inhibition above about 50%
# TMEM16A inh: blocks the mouse calcium-activated chloride channel TMEM16A | Q8BHY3 | HEK293 TMEM16A/YFP iodide influx fluorescence, ionomycin | normalized B-score (activity score, 25-100; higher = stronger inhibition) at 10 µM | 310,000 compounds, 1.2% hits;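 active = ratio plate-corrected score three or more library SD toward inhibition, starting fluorescence score within five deviations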;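 note: score derived from kinetic fluorescence span divided by baseline fluorescence per well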
# Target sequence (Q8BHY3 whole entry, looked up): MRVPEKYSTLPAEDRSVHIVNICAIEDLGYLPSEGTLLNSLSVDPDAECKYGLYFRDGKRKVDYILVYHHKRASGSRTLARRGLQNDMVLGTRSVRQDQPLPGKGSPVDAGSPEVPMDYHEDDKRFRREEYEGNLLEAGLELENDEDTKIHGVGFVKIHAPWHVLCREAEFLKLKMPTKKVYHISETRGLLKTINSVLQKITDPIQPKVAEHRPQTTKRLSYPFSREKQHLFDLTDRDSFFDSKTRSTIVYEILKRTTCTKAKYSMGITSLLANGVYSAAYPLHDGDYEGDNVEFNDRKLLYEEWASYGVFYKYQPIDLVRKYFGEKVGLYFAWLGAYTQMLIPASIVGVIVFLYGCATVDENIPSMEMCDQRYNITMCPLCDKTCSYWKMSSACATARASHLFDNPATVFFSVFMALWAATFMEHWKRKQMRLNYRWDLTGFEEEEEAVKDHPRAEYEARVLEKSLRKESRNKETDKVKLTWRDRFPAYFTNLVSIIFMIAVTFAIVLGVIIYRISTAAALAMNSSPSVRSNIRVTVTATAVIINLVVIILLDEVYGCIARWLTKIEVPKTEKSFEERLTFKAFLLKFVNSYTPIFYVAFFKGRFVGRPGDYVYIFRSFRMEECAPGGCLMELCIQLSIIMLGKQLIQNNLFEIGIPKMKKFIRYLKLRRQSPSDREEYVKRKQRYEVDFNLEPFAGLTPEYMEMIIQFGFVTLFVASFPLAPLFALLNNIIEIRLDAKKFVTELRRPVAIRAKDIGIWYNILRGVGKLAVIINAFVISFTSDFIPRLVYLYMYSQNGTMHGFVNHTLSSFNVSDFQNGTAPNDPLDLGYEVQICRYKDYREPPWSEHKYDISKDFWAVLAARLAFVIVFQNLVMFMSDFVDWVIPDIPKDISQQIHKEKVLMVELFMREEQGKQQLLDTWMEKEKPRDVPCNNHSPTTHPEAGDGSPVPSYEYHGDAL
# KLF5 inh: kruppel-like factor 5 inhibition. inhibition, % at 5 µM. DLD-1 KLF5 promoter-luciferase reporter, luminescence. 290,000 compounds, 0.23% hits. AID 1700;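 active = inhibition above a per-plate limit of that plate's mean compound inhibition plus 3 SD, cut at about 60% in these data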;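 note: 0% = DMSO wells and 100% = LY294002 at 200 µM; higher means less KLF5 promoter-driven luciferase light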
# TMEM16A act: activators or potentiators of mouse TMEM16A chloride channel; HEK293 TMEM16A/YFP-H148Q/I152L, iodide quench fluorescence; active compounds read low; Q8BHY3; AID 623877; 340,000 compounds, 0.3% hits; B-score at 10 µM;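 active = fluorescence-ratio B-score plate-corrected deviation score at least 3 library SD below zero, with starting fluorescence score within 5 deviations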;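 note: channel opened by trigger with iodide after compound preincubation; score built on the fluorescence ratio of max minus min over baseline; more negative score means more quench and so TMEM16A activation or potentiation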
# Jurkat NFkB conf: inhibitors of the PMA/ionomycin-induced NF-kB reporter in Jurkat cells, retest; shares compounds with Jurkat NFkB inh; Jurkat NF-kB luciferase, 16 h; inhibition, % at 4 µM; 2,700 compounds, 27% hits; AID 435020;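 active = inhibition reaching about 45% at 4 µM in either replicate, limit read from the data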;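 note: plate controls were PMA/ionomycin stimulated DMSO wells for no effect and unstimulated DMSO wells for full effect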
# Active calls of the source: *; i = inactive; . = not tested or not shown.
SMILES,697 NFkB inh,aSyn 5UTR inh,Jurkat NFkB inh,TMEM16A inh,KLF5 inh,TMEM16A act,Jurkat NFkB conf
CN(C)S(=O)(=O)c1cccc(-c2csc(N/N=C/c3ccco3)n2)c1,-3,-24,-6,i,-11,i,.
CCc1ccccc1NC(=O)Cn1nnc(C(=O)NCc2cccs2)c1N,-13,-8,51*,i,12,i,24
Cc1ccc(NC(=O)c2ccc(C)cc2)cc1,-191,-6,-156,i,.,i,-78
Cc1ccc(S(=O)(=O)NCc2ccncc2)cc1C,22,-3,52*,i,-18,i,55*
CCCNS(=O)(=O)c1ccc(OCC(=O)Nc2ccc3c(c2)OCCO3)c(C)c1,-25,8,9,i,.,i,.
CCC(=O)Nc1nonc1-c1nc2ccccc2n1Cc1ccccc1,-10,47,-1,i,-25,i,.
N#CC(=Nc1ccccc1)c1ccccc1,.,.,.,.,.,i,.
CC(C)[C@@H](CSc1ccccc1)N1CCN(Cc2ccccc2)CCC1=O,-7,5,7,i,-14,i,.
COc1ccccc1-c1coc2c(CN3CCOCC3)c(O)ccc2c1=O,20,9,-3,i,8,i,.
Cc1cc(NC(=O)NC(=O)c2ccccc2NC(=O)CN)ccc1Oc1ncc(Br)cn1,.,.,.,.,.,i,.
CCn1c(SCC(=O)NNC(=O)Cc2ccccc2)nnc1-c1ccncc1,5,1,9,i,-26,i,.
CCOC(=O)c1[nH]c(C)c(C(=O)OCC)c1C,-12,-4,-14,i,-56,i,.
Cc1ccc(C(=O)c2cc([N+](=O)[O-])ccc2N2CCCCC2)cc1,32,81*,56*,i,56,i,53*
COc1ccc(C(=O)N2CCc3c([nH]c4ccccc34)C2C(F)(F)F)cc1 (configuration not stated),0,10,9,i,-13,i,.
CCCCNC(=S)Nc1ccc(-c2nc3ccc(C)cc3s2)cc1,-212,-159,-117,i,-150,i,.
COc1ccc(C2c3ccc4ccccc4c3Oc3ncn(CCN(C)C)c(=N)c32)cc1 (configuration not stated),19,-16,51*,i,-12,i,4
COc1ccc(NS(=O)(=O)c2cc(NC(=O)c3ccco3)ccc2N2CCCC2)cc1,-112,-9,62*,i,-30,i,8
O=c1[nH]cccc1-c1nc2ccccc2n1Cc1cccc(F)c1,7,-12,6,i,-5,i,.
CCOC(=O)/C=C/c1ccc2oc3ccccc3c(=O)c2c1,-228,-191,-165,i,-98,i,-92
Cc1ccc(S(=O)(=O)N(C)S(=O)(=O)c2ccc(C#N)cc2)cc1,-18,15,20,i,-8,.,.
Nc1cccc2nc3ccccc3cc12,24,101*,62*,i,56,i,-4
O=c1[nH]c(-c2ccccn2)cc2ccccc12,-69,-118,62*,i,-67,i,-16
O=C(Nc1ccc2nc3ccccc3nc2c1)c1ccccc1,.,-97,.,i,-99,i,.
O=C(NCc1ccc2c(c1)OCO2)C1CCN(S(=O)(=O)c2cccs2)CC1,10,20,-14,i,-32,i,.
Cc1c(C(=O)OCC(=O)c2c(N)n(CC(C)C)c(=O)n(C)c2=O)oc2ccccc12,-23,28,18,i,-23,i,.
SMILES,697 NFkB inh,aSyn 5UTR inh,Jurkat NFkB inh,TMEM16A inh,KLF5 inh,TMEM16A act,Jurkat NFkB conf
CC(Sc1n[nH]c(=O)n1Cc1ccccc1)C(=O)NCC1CCCO1 (configuration not stated),-9,.,-1,.,.,i,.
CCc1cccc2c(C(=O)CN3C(=O)NC4(CCCCCC4)C3=O)c[nH]c12,-15,.,94*,.,.,i,16
COc1ccc(NC(=O)c2ccc3ccccc3c2)cc1,-61,-92,-179,i,-183,i,-149
C=CCn1c(SCC(=O)N(CC)C2CCS(=O)(=O)C2)nc2cc(C(=O)O)ccc2c1=O (configuration not stated),3,.,0,.,.,i,.
O=C(Nc1ccc(Cl)c(Cl)c1)Nc1ccon1,-18,-69,53*,i,17,i,32
CCC(C)NC(=O)CSc1nnc(-c2cc(OC)c(OC)c(OC)c2)c(-c2cc(OC)c(OC)c(OC)c2)n1 (configuration not stated),-1,30,-19,i,-10,i,.
O=C(Nc1ccc(-c2nc3ccccc3s2)c(OC(=O)c2ccccc2)c1)c1ccccc1,-171,-175,-167,i,-14,i,-113
O=c1c2ccccc2nc2n1CCc1c-2[nH]c2ccccc12,-176,.,-194,i,.,i,-85
Cc1ccc2c(c1)Oc1ccc(NC(=O)CCl)cc1C(=O)N2,17,-30,64*,i,2,i,51*
Cc1ccccc1OCC(O)CNC1CCC(NCC(O)COc2ccccc2C)CC1 (configuration not stated),26,99*,97*,i,-34,i,35
CCCCCc1ccc(-c2cn(CCCOCc3ccccc3)nn2)cc1,19,11,-1,i,8,i,.
Cc1ccnc2c1ccc1cccnc12,-14,.,69*,.,.,i,64*
CC(=O)O[C@H]1C(=O)[C@@]2(C)[C@H]([C@H](OC(=O)c3ccccc3)[C@]3(O)C[C@H](OC(=O)[C@H](O)C(NC(=O)c4ccccc4)c4ccccc4)C(C)=C1C3(C)C)[C@]1(OC(C)=O)CO[C@@H]1C[C@@H]2O (some centres not stated),-27,72*,59*,i,.,i,60*
CC(C)c1ccc(-n2cnn(-c3ncccc3[N+](=O)[O-])c2=O)cc1,-155,-27,-204,i,-93,i,-126
COc1ccc(NC(=O)/C(Cl)=C(/Cl)S(=O)Cc2ccc(Cl)cc2)cn1 (configuration not stated),-185,.,101*,.,28,i,99*
CCOC(=O)c1c(C)[nH]c(C(=O)OCC(=O)Nc2ccc(Cl)cn2)c1C,8,.,17,.,.,i,.
CC(=O)O[C@H]1C(=O)[C@@]2(C)[C@H]([C@H](OC(=O)c3ccccc3)[C@]3(O)C[C@H](OC(=O)[C@H](O)[C@@H](NC(=O)c4ccccc4)c4ccccc4)C(C)=C1C3(C)C)[C@]1(OC(C)=O)CO[C@@H]1C[C@@H]2O,-2,.,70*,i,.,i,68*
CCOc1ccccc1CN1CCN(Cc2cc(=O)c3ccccc3[nH]2)CC1CCO (configuration not stated),-13,-25,51*,i,-38,i,17
Cc1ccc2nc(/C(C#N)=C\c3ccc([N+](=O)[O-])o3)[nH]c2c1,-55,-24,59*,i,1,i,16
O=C(Nc1ccc2ccccc2c1)c1cnccn1,-220,-129,-184,i,-196,i,-108
COc1ccc(NS(=O)(=O)c2ccc(C)c(NC(=O)CNC(=O)c3ccco3)c2)cc1,8,.,15,.,.,i,.
CC(=O)c1ccc2c(c1)C1C=CCC1C(c1cc3c(cc1Br)OCO3)N2 (configuration not stated),-35,39,80*,i,.,i,29
Fc1ccccc1-c1nc(-c2ccc(Cl)cc2)no1,-247,-203,-176,i,-18,i,-76

# High-throughput results as filed in PubChem BioAssay.
